# Source: PubChem BioAssay (NMMLSC)
# Rows were chosen to be rich in hits. Some 0.92% of all compounds tested hit in one or more screens of this group.
# LAP4-GFP MLPCN = modulators of TOR pathway LAP4-GFP in S. cerevisiae; S. cerevisiae LAP4-GFP multiplex, flow cytometry GFP, 3 h; median GFP as percent of DMSO wells; GFP response vs DMSO, % at 10 µM; actives 0.34% (n = 320,000);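 active = GFP response vs DMSO above a set limit, about the screen mean plus 3 SD, cut at about 150% in these data; inconclusive = under 70 cell events counted for the yeast strain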
# CIT2 TOR yeast = yeast TOR pathway CIT2-GFP modulation | S. cerevisiae CIT2-GFP strain, flow cytometry, 3 h; 100 means same as DMSO wells | GFP response vs DMSO, % at 10 µM | actives 0.065% (n = 320,000);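 active = GFP response relative to DMSO above a set limit, near the screen mean plus 3 SD, cut at about 150% in these data; inconclusive = Fewer than 70 cells measured for a yeast strain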;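 note: ratio of well median GFP fluorescence to mean of DMSO wells on the plate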
# RPL19A TOR yeast = yeast TOR pathway RPL19A-GFP modulation; S. cerevisiae RPL19A-GFP strain, flow cytometry, 3 h; active compounds read low; percent response vs DMSO, % at 10 µM; actives 0.3% (n = 330,000);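 active = percent response vs DMSO below 50%; inconclusive = fewer than 70 events counted for the yeast strain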;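 note: median channel GFP fluorescence of the barcoded RPL19A-GFP strain; ratio of sample median GFP to plate DMSO average so 100% = DMSO; lower means less RPL19A-GFP as with rapamycin TOR inhibition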
# AGP1 TOR yeast = modulators of TOR pathway AGP1-GFP in S. cerevisiae. S. cerevisiae AGP1-GFP multiplex flow cytometry, 3 h; GFP as percent of DMSO wells. GFP response vs DMSO, % at 10 µM. actives 0.02% (n = 320,000). AID 2066;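 active = GFP response relative to DMSO above a set limit, near screen average plus 3 SD, cut at about 150% in these data; inconclusive = fewer than 70 cells counted for the yeast strain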;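 note: median GFP channel fluorescence of the gated AGP1 strain per well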
# MEP2-GFP yeast = modulators of TOR pathway MEP2-GFP in S. cerevisiae. S. cerevisiae MEP2-GFP strain, flow cytometry GFP, 3 h; 100% = DMSO control level. GFP response vs DMSO, % at 10 µM. actives 0.51% (n = 330,000). AID 2016;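 active = GFP response versus DMSO above a set limit, roughly screen mean plus 3 SD, cut at about 180% in these data; inconclusive = fewer than 70 cells counted for a yeast strain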;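 note: median GFP fluorescence of the barcode-gated MEP2-GFP cells per well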
# LAP4 cherry2 = second confirmation of modulators of TOR reporter LAP4-GFP in yeast; shares compounds with LAP4-GFP MLPCN; S. cerevisiae LAP4-GFP strain, flow cytometry GFP, 3 h; GFP response vs DMSO, % at 10 µM; actives 20% (n = 590); AID 2621;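 active = GFP signal as percent of the solvent control above about 150%, meaning raised reporter expression, limit read from the data; inconclusive = fewer than 70 cells counted in the well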;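 note: ratio of well median GFP fluorescence to plate DMSO mean so 100% = DMSO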
# MEP2-GFP pick2 = reconfirmed MEP2-GFP TOR pathway modulator in yeast. shares compounds with LAP4-GFP MLPCN. S. cerevisiae MEP2-GFP strain, flow cytometry GFP, 3 h. GFP response vs DMSO, % at 10 µM. actives 10% (n = 590);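 active = GFP signal above 150% of the solvent control wells, that is a rise of more than half; inconclusive = fewer than 70 yeast cells counted in the well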;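 note: median channel GFP fluorescence of all gated yeast cells per well; ratio of median GFP to plate DMSO average so 100% = DMSO level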
# RPL19A GFP CP2 = yeast RPL19A-GFP TOR reporter modulation, second cherry pick. shares compounds with LAP4-GFP MLPCN. S. cerevisiae RPL19A-GFP strain, flow cytometry GFP, 3 h; active compounds read low; 100% means same as DMSO wells. GFP response vs DMSO, % at 10 µM. actives 3% (n = 590). AID 2623;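 active = under 65% GFP response relative to DMSO; inconclusive = yeast strain with under 70 measured events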;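 note: median GFP channel fluorescence per well over the all cells gate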
# CIT2 GFP CP2 = reconfirmed modulator of CIT2-GFP TOR reporter in yeast. actives 8% (n = 590). shares compounds with LAP4-GFP MLPCN. S. cerevisiae CIT2-GFP strain, flow cytometry GFP, 3 h; DMSO control wells read 100%. AID 2624. GFP response vs DMSO, % at 10 µM;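 active = GFP response vs DMSO above about 150%, limit read from the data; inconclusive = fewer than 70 events counted for a yeast strain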;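 note: median green fluorescence per well over all gated yeast cells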
# AGP1-GFP pick2 = second confirmation of modulators of TOR reporter AGP1-GFP in yeast. shares compounds with LAP4-GFP MLPCN. S. cerevisiae AGP1-GFP strain, flow cytometry GFP, 3 h. percent response vs DMSO, % at 10 µM. 590 tested, under 10 active. AID 2643;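 active = over 150 percent of DMSO response; inconclusive = yeast strain measured with under 70 events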;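 note: median GFP channel fluorescence over all cells without mother daughter split; sample median GFP divided by mean DMSO control so 100% equals DMSO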
# s288c autofluor = compound is autofluorescent in yeast s288c cells; shares compounds with LAP4-GFP MLPCN; S. cerevisiae s288c, 520 nm autofluorescence, flow cytometry, 3 h; active compounds read high; zero means same as solvent-only cells; fluorescence change (kMESF span) at 33 µM; 610 tested, under 10 active; AID 2757;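 active = fluorescence span over the dose series, or activity score, above about 33, limit read from the data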
# s288c autofl DR = counter-screen for autofluorescence of TOR hits in yeast s288c; shares compounds with LAP4-GFP MLPCN; S. cerevisiae s288c parental, compound autofluorescence, flow cytometry, 3 h; fluorescence change (span) at 33 µM; 110 tested, under 10 active; AID 488829;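 active = fluorescence change span, or the activity score built from it, above 25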
# TORC1 bypass gr = wildtype yeast growth loss with TORC1 bypass cells unaffected; shares compounds with LAP4-GFP MLPCN; S. cerevisiae BY4741 spot growth rating, 48-72 h; active compounds read low; growth rating (0-3) at 30 µM; 120 tested, under 10 active;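 active = growth rating at most 1 for wild type yeast while the TORC1 bypass strain still grows fully, rated 3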
# Active calls of the source: *; ? = inconclusive; . = no result shown; + = active, no number; [ ] = remark or other dose.
SMILES,LAP4-GFP MLPCN,CIT2 TOR yeast,RPL19A TOR yeast,AGP1 TOR yeast,MEP2-GFP yeast,LAP4 cherry2,MEP2-GFP pick2,RPL19A GFP CP2,CIT2 GFP CP2,AGP1-GFP pick2,others
CCc1ccc(S(=O)(=O)NCC2(N3CCOCC3)CCCCC2)cc1,102.9,97.9,100.2,104.2,99.2,.,.,.,.,.,
Cc1c(NC2=C(Cl)C(=O)N(c3ccccc3Cl)C2=O)c(=O)n(-c2ccccc2)n1C,90.5,106.8,102.9,105.1,100.8,.,.,.,.,.,s288c autofluor=0.1
Cc1ccc(S(=O)(=O)O/N=C2\CCCc3ccccc32)cc1,102.2,111.2,101.2,105.1,102.1,.,.,.,.,.,
O=c1c2cc(Cl)ccc2nc(-c2ccc([N+](=O)[O-])cc2)n1O,134.5,75.6,64.5,79.4,95.7,157.7*,153.1*,45.6*,144.8,75.4,s288c autofluor=0.3
Nc1nc(Nc2cccc(F)c2)nc(Nc2cccc(F)c2)c1[N+](=O)[O-],.,.,.,.,.,.,.,.,.,.,s288c autofl DR=0;TORC1 bypass gr=3
COc1ccccc1C(=O)N1c2ccccc2Sc2ccccc21,98.2,103.5,100.1,105.2,105.8,.,.,.,.,.,
COc1ccc(/C=C/C(=O)C2C(=O)C=C(C)OC2=O)cc1O (stereo not given),184.7*,90.5,99.4,96.2,92.0,.,.,.,.,.,s288c autofluor=-0.2
Cn1c(=O)c2c(ncn2CCOc2ccc(Br)cc2)n(C)c1=O,87.7,109.3,96.3,100.6,109.3,.,.,.,.,.,
CN(C)S(=O)(=O)c1cccc(C(=O)Nc2ccccc2C(=O)NC2CC2)c1,151.9*,92.5,91.7,114.8,108.9,103.8,104.8,100.4,101.8,97.7,
CC1=C(C)/C(=N\OS(=O)(=O)c2ccccc2)C=CC1=O,254.8*,91.5,82.5,74.5,88.6,.,.,.,.,.,s288c autofluor=0.31
CCN(C(=O)CN1CCN(c2cccc(Cl)c2)CC1)c1c(N)n(Cc2ccccc2)c(=O)[nH]c1=O,95.6,96.7,63.0,74.9,132.9,101.0,99.8,99.8,97.2,100.8,
COc1ccc(N2CCN(C(=O)c3ccc(Br)cc3)CC2)c([N+](=O)[O-])c1,198.6*,72.0,90.2,121.9,99.2,.,.,.,.,.,s288c autofluor=2.34
Cc1cccc(N2C(=O)C(Cl)=C(Nc3c(C)n(C)n(-c4ccccc4)c3=O)C2=O)c1C,109.2,98.9,103.4,101.0,109.1,.,.,.,.,.,s288c autofluor=0.2
COc1ccc(OCC(=O)NNC(=S)NC(=O)C2CCCCC2)cc1,170.1*,116.2,105.9,104.4,126.8,240.4*,139.8,112.8,154.9*,105.6,s288c autofluor=2.43
CCOc1ccc(N2C(=O)C(Cl)=C(Nc3ccccc3O)C2=O)cc1,102.7,89.3,92.9,92.7,97.3,.,.,.,.,.,s288c autofluor=0.2
Nc1nc(NCCN2CCOCC2)nc(Nc2cccc(F)c2)c1[N+](=O)[O-],.,.,.,.,.,.,.,.,.,.,s288c autofl DR=0.31;TORC1 bypass gr=3
S=c1[nH]cnc2sc(Nc3ccccc3)nc12,85.4,91.5,100.4,96.1,100.0,.,.,.,.,.,
COCCNc1nc(N)c([N+](=O)[O-])c(Nc2cccc(F)c2)n1,.,.,.,.,.,.,.,.,.,.,s288c autofl DR=0;TORC1 bypass gr=3
Cc1nc(Nc2ccc(F)cc2)nc(Nc2ccc(F)cc2)c1[N+](=O)[O-],101.4,100.0,99.1,103.0,98.8,.,.,.,.,.,
O=C1C(Cl)=C(Nc2ccccc2O)C(=O)N1c1ccccc1,114.5,102.0,98.3,104.2,107.4,.,.,.,.,.,s288c autofluor=0.1
CCc1ccc(OCC(=O)NNC(=S)NC(=O)C2CC2)c(Br)c1,166.2*,88.3,106.0,93.5,116.2,.,.,.,.,.,s288c autofluor=0.71;s288c autofl DR=0.73;TORC1 bypass gr=3
COc1ccc(OCC(=O)NNC(=O)c2cccc(O)c2)cc1,110.3,98.3,99.3,101.9,104.5,.,.,.,.,.,
COc1cc(C(=O)COC(=O)c2ccco2)cc(OC)c1OC,185.8*,77.4,76.0,110.5,104.9,102.2,104.8,99.3,104.3,102.2,
O=C1/C(=C/c2ccncc2)Cc2ccccc21,98.9,89.3,94.5,98.0,94.8,.,.,.,.,.,
Cc1cc(CNC(=S)Nc2ccc(Br)cc2Cl)nn1C,105.9,91.3,99.6,98.0,94.1,.,.,.,.,.,
SMILES,LAP4-GFP MLPCN,CIT2 TOR yeast,RPL19A TOR yeast,AGP1 TOR yeast,MEP2-GFP yeast,LAP4 cherry2,MEP2-GFP pick2,RPL19A GFP CP2,CIT2 GFP CP2,AGP1-GFP pick2,others
CC1CCCN(CCCCOc2cccc(Br)c2)C1 (stereo not given),103.1,91.7,96.9,118.9,95.7,.,.,.,.,.,
CCOC(=O)Cc1csc(NC(=O)CSc2nc(=O)[nH]c3c2CCC3)n1,98.6,107.4,105.1,114.4,105.0,.,.,.,.,.,
NS(=O)(=O)c1cccc(NC(=O)CCN2C(=O)C3CCCCC3C2=O)c1 (stereo not given),106.2,102.3,97.1,102.3,102.9,.,.,.,.,.,
O=C(Nc1ccccc1)c1nccn1Cc1ccc(F)cc1,85.5,96.8,101.9,91.9,92.3,.,.,.,.,.,
O=C(Nc1cccc(-c2csc(Nc3cccc(C(F)(F)F)c3)n2)c1)c1ccccc1,140.7,106.7,102.2,92.8,100.4,.,.,.,.,.,
C#CCOCCOCCOCCNc1nc(N2CCN(C(=O)CCCCCCCCCCNC(=O)[C@@H](CCSC)n3cc(CCO)nn3)CC2)nc(N2CCN(C(=O)CCCCCCCCCCNC(=O)[C@H](CCCN=C(N)N)n3cc(C[C@@H](C)CC)nn3)CC2)n1,152.2*,84.8,82.7,82.2,93.0,119.2,139.7,96.3,116.8,108.4,
CC1CCCCN1C(=O)C(=O)c1cn(CC(=O)N2CCCC2)c2ccccc12 (stereo not given),103.5,106.3,92.1,105.6,102.2,.,.,.,.,.,
